PubChem BioAssay (NCI)
The panel holds about 83,000 compounds, 20% with a hit somewhere; the sample as a whole holds those more often.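 The endpoint reported here, percent growth, reads 100 for growth as untreated, 0 for no net growth and -100 for all cells dead.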 Unmarked numbers belong to inactive results. Activity calls are given as the source filed them. The calls were made as follows: active = growth percent below 10; inactive = the rest.

test system: M14 melanoma; assay: NCI-60 one-dose screen, 48 h (100 = growth as untreated, 0 = no growth, -100 = all killed); details: 10 µM unless noted

Compound	growth
CN1CCN(Cc2ccc(NC(=O)c3cncc(C#Cc4cnc5ccc(NCCCO)nn45)c3)cc2C(F)(F)F)CC1	-91% (active)
COC(=O)c1[nH]nc2c1C1(C(=O)N(C)c3ccccc31)C(C#N)=C(N)O2 (stereo not drawn)	104%
COc1cc(OC)c(S(N)(=O)=O)cc1C(C)=O	109%
NC(N)=Nc1ccc(Oc2cccc(Nc3ccc(Br)c(C(F)(F)F)c3)c2)cn1	-62.1% (active)
NS(=O)(=O)c1ccc(-n2cc(-c3cccc(NC(=O)c4ccc(N5CCOCC5)c(C(F)(F)F)c4)c3)nn2)cc1	45.3%
CCc1cccc2c3c(sc12)C(c1ccc(OC)cc1)C(C#N)=C(/N=C/c1ccc(Cl)cc1)O3 (stereo not drawn)	4.74% (active)
COc1ccc(/C=C(\C#N)C(=O)N2c3ccccc3Sc3ccc(SC)cc32)cc1F	105%
Cc1ccc(NC(=O)CNc2cc(C(N)=O)cc(F)c2C)c(Cl)c1	103%
CNC(=O)c1cc(Oc2ccc3nc(NC(=O)c4cccc(OC(F)(F)F)c4)sc3c2)ccn1	93.9%
O=C1CCCC2=C1C(c1c[nH]c3ccc(Br)cc13)Cc1cc(Br)ccc1N2 (stereo not drawn)	13.1%
COc1cc2oc(-c3cccc(C(=O)N[C@@H](CC(C)C)C(=O)OC(C)(C)C)c3)cc(=O)c2c(OC)c1OC	93.7%
NC(N)=Nc1ccc(Nc2cccc(Nc3ccc(Cl)c(C(F)(F)F)c3)c2)cn1	47.3%
COc1ccc(C(=O)CSc2nc3c(c(Nc4ccc(S(N)(=O)=O)cc4)n2)CCCC3)cc1	104%
